About 2,000 (36%) of roughly 5,500 compounds were called active. About 18% were inconclusive and are not listed. Some of the results follow. A number with no mark means an inactive call. No stated cut-off is given here; in the data, active means normalized growth mostly below about 0.91 (no sharp cut-off); inconclusive means no clear call, values can overlap the other calls; inactive means mostly above about 0.92.
Experiment: chemical genetic growth profiling, strain panel (AID 1159580);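 further: tested at 20 µM; growth read once vehicle control cultures reached saturation at 30 °C; 1 = growth at the plate median or of vehicle wells; lower values mean less growth of the strain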
Conditions: S. cerevisiae deletion strains, growth OD

Question: What does the source list for `CC(C)c1c(O)ccc2c1CCC1[C@@](C)(C=O)CCC[C@]21C` (stereo partly specified)?
Answer: normalized growth (locus YKL068W, hits give low values): 0.969; normalized growth (locus YKL085W, strain MDH1 (second series), hits give low values): 0.583 (active); normalized growth (locus YKL085W, strain MDH1, hits give low values): 0.583 (active); normalized growth (locus YKL160W, strain elf1, hits give low values): 0.915; normalized growth (locus YKL190W, strain CNB1, hits give low values): 0.154 (active); normalized growth (locus YKR001C, strain vps1, hits give low values): 0.0888 (active); normalized growth (locus YKR026C, strain gcn3, hits give low values): 1; normalized growth (locus YKR091W, strain srl3, hits give low values): 1.01; normalized growth (locus YLL001W, strain dnm1, hits give low values): 0.964; normalized growth (locus YLL026W, hits give low values): 0.79 (active); normalized growth (locus YLL041C, strain sdh2, hits give low values): 0.895 (active); normalized growth (locus YLR027C, strain aat2, hits give low values): 0.653 (active); normalized growth (locus YLR039C, strain RIC1, hits give low values): 0.148 (active); normalized growth (locus YLR058C, strain SHM2, hits give low values): 0.352 (active); normalized growth (locus YLR102C, strain apc9, hits give low values): 0.432 (active); normalized growth (locus YLR113W, strain HOG1, hits give low values): 0.782 (active); normalized growth (locus YLR221C, strain rsa3, hits give low values): 0.692 (active); normalized growth (locus YLR258W, strain gsy2, hits give low values): 0.768 (active); normalized growth (locus YLR262C, strain YPT6 (second series), hits give low values): 0.255 (active); normalized growth (locus YLR262C, strain YPT6, hits give low values): 0.219 (active); normalized growth (locus YLR268W, strain sec22, hits give low values): 0.411 (active); normalized growth (locus YLR320W, strain mms22, hits give low values): 0.62 (active); normalized growth (locus YLR330W, strain CHS5, hits give low values): 0.228 (active); normalized growth (locus YLR342W, strain FKS1 (second series), hits give low values): 0.208 (active); normalized growth (locus YLR342W, strain FKS1, hits give low values): 0.774 (active); normalized growth (locus YLR357W, strain rsc2, hits give low values): 1.11; normalized growth (locus YLR370C, strain arc18, hits give low values): 1.01; normalized growth (locus YLR371W, strain rom2, hits give low values): 0.317 (active); normalized growth (locus YLR384C, strain iki3, hits give low values): 1.02; normalized growth (locus YLR418C, strain cdc73, hits give low values): 0.137 (active); normalized growth (locus YML016C, strain PPZ1, hits give low values): 0.8 (active); normalized growth (locus YML032C, strain rad52, hits give low values): 0.467 (active); normalized growth (locus YML120C, strain ndi1, hits give low values): 0.465 (active); normalized growth (locus YML124C, strain tub3, hits give low values): 0.507 (active); normalized growth (locus YMR058W, strain fet3, hits give low values): 0.991; normalized growth (locus YMR078C, strain ctf18, hits give low values): 0.422 (active); normalized growth (locus YMR125W, strain sto1, hits give low values): 1.01; normalized growth (locus YMR129W, hits give low values): 0.972; normalized growth (locus YMR205C, strain PFK2, hits give low values): 0.617 (active); normalized growth (locus YMR223W, strain ubp8, hits give low values): 0.429 (active); normalized growth (locus YMR231W, strain pep5, hits give low values): 1.04; normalized growth (locus YMR307W, strain GAS1, hits give low values): 0.306 (active); normalized growth (locus YNL067W, strain RPL9B, hits give low values): 0.583 (active); normalized growth (locus YNL071W, strain lat1, hits give low values): 0.424 (active); normalized growth (locus YNL183C, strain NPR1, hits give low values): 0.83; normalized growth (locus YNL209W, strain ssb2, hits give low values): 0.959; normalized growth (locus YNL233W, strain BNI4, hits give low values): 0.172 (active); normalized growth (locus YNL248C, strain rpa49, hits give low values): 1.04; normalized growth (locus YNL250W, strain rad50, hits give low values): 0.868 (active); normalized growth (locus YNL271C, strain bni1, hits give low values): 0.875 (active); normalized growth (locus YNL298W, strain CLA4, hits give low values): 0.847 (active); normalized growth (locus YNL307C, strain MCK1, hits give low values): 0.0743 (active); normalized growth (locus YNL322C, strain KRE1 (second series), hits give low values): 1.02; normalized growth (locus YNL322C, strain KRE1, hits give low values): 0.333 (active); normalized growth (locus YNR049C, strain mso1, hits give low values): 1.01; normalized growth (locus YNR052C, strain pop2, hits give low values): 0.53 (active); normalized growth (locus YOL006C, strain TOP1, hits give low values): 0.396 (active); normalized growth (locus YOL012C, strain htz1): 1.05; normalized growth (locus YOL147C, strain pex11, hits give low values): 0.205 (active); normalized growth (locus YOR001W, strain rrp6, hits give low values): 0.857 (active); normalized growth (locus YOR061W, strain CKA2, hits give low values): 0.689 (active); normalized growth (locus YOR069W, strain VPS5, hits give low values): 0.668 (active); normalized growth (locus YOR070C, strain gyp1, hits give low values): 0.598 (active); normalized growth (locus YOR080W, strain dia2, hits give low values): 0.996; normalized growth (locus YOR083W, strain WHI5, hits give low values): 0.822 (active); normalized growth (locus YOR106W, strain vam3, hits give low values): 0.563 (active); normalized growth (locus YOR136W, strain idh2, hits give low values): 0.559 (active); normalized growth (locus YOR144C, strain elg1, hits give low values): 0.48 (active); normalized growth (locus YOR184W, strain ser1, hits give low values): 0.153 (active); normalized growth (locus YOR231W, strain MKK1, hits give low values): 0.784 (active); normalized growth (locus YOR265W, strain rbl2, hits give low values): 0.88 (active); normalized growth (locus YOR270C, strain vph1, hits give low values): 0.739 (active); normalized growth (locus YOR290C, strain snf2, hits give low values): 0.909; normalized growth (locus YOR316C, strain cot1, hits give low values): 0.49 (active); normalized growth (locus YPL051W, strain arl3, hits give low values): 0.769 (active); normalized growth (locus YPL055C, strain LGE1, hits give low values): 0.147 (active); normalized growth (locus YPL078C, strain atp4, hits give low values): 0.996; normalized growth (locus YPL106C, strain sse1, hits give low values): 0.94; normalized growth (locus YPL240C, strain hsp82, hits give low values): 0.626 (active); normalized growth (locus YPL241C, strain CIN2, hits give low values): 0.487 (active); normalized growth (locus YPL256C, strain CLN2, hits give low values): 0.814 (active); normalized growth (locus YPR119W, strain clb2, hits give low values): 0.305 (active); normalized growth (locus YPR141C, strain kar3, hits give low values): 0.999; normalized growth (locus YPR163C, strain tif3, hits give low values): 0.345 (active); normalized growth (locus YPR167C, strain met16, hits give low values): 0.314 (active); normalized growth (strain wtn01, hits give low values): 0.304 (active)

— PubChem BioAssay AID1159580 (chemical genetic matrix, 2015)
